Screens from PubChem BioAssay.
Hits are enriched below; roughly 1.8% of the tested compounds scored in any of these assays.
GLP-1R inv ag: GLP-1 receptor (human) inverse agonism; P43220; Potency, µM (top dose mostly 38.3 µM), for inactives: at the highest dose activity change, negative = inhibition, most hits filed as inhibitors; HEK293 GLP-1R CRE-luciferase, luminescence, 24 h; GLP-1R form is constitutively active; AID 624417; 410,000 compounds, 1.6% hits; also: potency is read from the fitted curve at half-maximal effect; % is scaled to controls: 0 for no effect and ±100 for the full control effect; nearly all actives have a fitted effect of over 55% in size
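Luminescence readout: a drop in cAMP-driven luciferase signal flags inverse agonism at a constitutively active GLP-1R stably expressed in HEK293. Compound exposure lasted 24 hr at 37 deg C, 5% CO2.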
PTHR1 ag: PTHR1 (human) receptor agonism | Potency, µM (series often up to 115 µM), for the others: at the top dose activation, actives largely listed as activators | 410,000 compounds, 0.075% hits | Q03431 | HEK293 GP2 PTHR1 cells, GloSensor cAMP luminescence, 1 h; also: potency is read from the fitted curve at half-maximal effect; nearly all actives have a fitted effect of over 55% in size
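HEK-293-derived GP2 cells expressing PTHR1 and a GloSensor cAMP reporter, 3,000/well, plated overnight, given luciferin plus IBMX (each 0.5 mM as added) for 1 h at 37 °C, then compound for 1 h at 37 °C. Luminescence was read after 15 min at room temperature.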
TSHR antag: human thyrotropin receptor antagonism; TSHR-expressing cells, TSH-stimulated cAMP HTRF, 2 h; active compounds read low; activity change, negative = inhibition, % at 11.5 µM; 330,000 compounds, 0.2% hits; AID 504810;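 active = activity change below a set negative limit, meaning inhibition stronger than a set level, cut at about -70% in these data; inconclusive = activity change between two set negative limits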; also: % is scaled to controls: 0 for no effect and ±100 for the full control effect
Target sequence (P16473 whole entry, looked up): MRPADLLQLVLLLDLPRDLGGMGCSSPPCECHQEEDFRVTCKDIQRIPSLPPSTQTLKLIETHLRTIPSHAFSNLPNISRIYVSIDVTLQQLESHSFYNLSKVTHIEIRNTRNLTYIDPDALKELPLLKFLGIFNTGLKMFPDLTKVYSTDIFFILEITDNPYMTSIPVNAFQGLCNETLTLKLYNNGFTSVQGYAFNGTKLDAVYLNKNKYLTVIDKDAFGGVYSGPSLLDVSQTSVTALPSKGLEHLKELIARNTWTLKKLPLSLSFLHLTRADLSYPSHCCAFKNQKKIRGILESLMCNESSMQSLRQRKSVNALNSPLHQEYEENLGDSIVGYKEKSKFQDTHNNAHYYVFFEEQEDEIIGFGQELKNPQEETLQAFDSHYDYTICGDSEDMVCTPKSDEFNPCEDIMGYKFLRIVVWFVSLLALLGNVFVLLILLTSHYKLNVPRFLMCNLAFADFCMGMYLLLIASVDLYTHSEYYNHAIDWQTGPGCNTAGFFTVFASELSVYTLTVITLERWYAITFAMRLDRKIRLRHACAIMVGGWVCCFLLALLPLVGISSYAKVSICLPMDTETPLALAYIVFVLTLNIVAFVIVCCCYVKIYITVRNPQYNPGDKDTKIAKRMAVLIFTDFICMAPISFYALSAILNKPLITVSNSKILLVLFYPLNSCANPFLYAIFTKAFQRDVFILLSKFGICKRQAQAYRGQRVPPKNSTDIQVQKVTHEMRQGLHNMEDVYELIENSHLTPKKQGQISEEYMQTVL
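Freshly harvested TSHR cells receive pin-tooled compound, then EC80 TSH at 4nM final. After 2 hours at 37 deg C, antibody in lysis buffer and cAMP-d2 are added; 30 minutes at ambient temperature precede the HTRF read.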
GLP-1R agonist: GLP-1 receptor (human) agonism | AID 624172 | HEK293 GLP-1R CRE-luciferase, luminescence, 4-6 h; cells express a hypersensitive GLP-1R form | Potency, µM (doses to about 45.6 µM), for inactives: top-dose activation, actives largely listed as activators | 380,000 compounds, 0.007% hits | P43220; also: potency is read from the fitted curve at half-maximal effect; % of control where 0% means no effect
GLP1R cytotox: cytotoxicity counter-screen for GLP-1 receptor inverse agonists. HEK293 cAMP-luciferase reporter cells, luminescence, 24 h. Potency, µM (top dose mostly 38.3 µM), inactives show at the highest dose activity change, negative = inhibition, actives largely listed as inhibitors. 410,000 compounds, 0.13% hits. AID 624418;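 also: loss of luciferase light is scored as toxicity; potency is read from the fitted curve at half-maximal effect; % is scaled to controls: 0 for no effect and ±100 for the full control effect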
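Step one: seed cells (200 cells/uL, DMEM with 10% Nu serum, 1% pen-strep). Step two: 12-hour incubation at 37 deg C. Step three: pin 23 nL compound, incubate 24 hr. Step four: add luciferase reagent, read luminescence 12 min later.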
* = called active by the depositor; i = inactive; ? = inconclusive; · = no result given; [ ] = remark or other dose. Unless noted, calls follow the shape of the dose curve; as a rule, active = well fitted curve in the direction sought with a large enough effect; inconclusive = small, poorly fitted or top-dose-only effect, or another doubt; inactive = no such curve, though single readings can be large; an effect the other way counts as inactive or inconclusive.

SMILES | GLP-1R inv ag | PTHR1 ag | TSHR antag | GLP-1R agonist | GLP1R cytotox
COc1ccc(C)cc1NC(=O)CCS(=O)(=O)c1ccc2c(c1)oc(=O)n2C | 17% | -12% | -7 | -4% | ?
COc1ccc(CCNCc2ccc(SC)cc2)cc1 | -18% | i | 0 | -3% | 4%
COc1cc(N2C(=O)CC(=O)NC2=O)cc(OC)c1OC | 8% | i | -130* | -4% | 3%
CC(C)(C)OC(=O)NCCCCCNC(=O)c1nc[nH]c1C(=O)NCc1ccc(CNC(=O)OC(C)(C)C)cc1 | 10µM* | -65% | -32 | -8% | ?
COc1ccc(CN2CCN(c3ncnc4sc5c(c34)CCCC5)CC2)cc1F | -9% | -33% | · | · | -3%
CCOP(=O)(C#CC(C)(C)C)C(C)(O)c1ccccc1 (centres undefined) | -1% | i | 1 | -20% | -18%
CCC(N)CCc1c[nH]c2ccccc12 (centres undefined) | · | · | · | -1%[110 µM] | ·
CN(C)C1(CNC(=O)Nc2ccc(Cl)c(Cl)c2)CCCCC1 | 4µM* | i | 0 | -4% | ?
COc1ccc2c(c1)C(c1ccc(N(CCCl)CCCl)cc1)=NCC2 | 10µM* | i | · | 17% | -30%
C=C1C(=O)C23C(O)C1CCC2C12CCCC(C)(COC(C)=O)C1C(O)C3(O)OC2 (centres undefined) | ? | -93% | · | -10% | 2.5µM*
CCOC(=O)C1CCCN(c2ccc([N+](=O)[O-])c3nonc23)C1 (centres undefined) | 21% | -23% | -10 | ? | 10µM*
Cc1ccc(-c2nc3ccccc3c(=O)n2-c2cccc(O)c2)cc1 | 1.8µM* | i | -6 | 14% | -3%
COc1ccc(-n2c(/C=C/c3ccc(O)cc3)nc3ccccc3c2=O)cc1 | 10µM* | -48% | 24 | 9% | -29%
O=C(NCc1ccc(Cl)cc1)C1CCN(C(=O)c2cnn(-c3ccccc3)c2-n2cccc2)CC1 | ? | -8% | · | · | -6%
Cc1cccc(-n2c(-c3cccs3)nc3ccccc3c2=O)c1 | ? | i | 117 | 23% | 4%[1.53 µM]
CCc1cc(OC)c(CC(C)N)cc1OC (centres undefined) | · | · | · | 7%[96 µM] | ·
